# According to PubChem BioAssay AID463173 (ICCB-Longwood Screening Facility, Harvard Medical School, 2010):
# In all, about 52,000 compounds went through this assay and about 4,300 (8.3%) were called active. For the sample, actives were picked, then their nearest neighbours and some compounds at random. Unmarked numbers belong to inactive results. No stated cut-off is given here; in the data, active means survival mostly below about 52% (no sharp cut-off); inactive means mostly above about 56%.
# System: DeltatarO mutant
# Test: S. aureus survival, RN4220 and DeltatarO strains – OD600, teichoic acid synthesis inhibitors, primary screen (AID 463173)
# Settings: S. aureus RN4220 wild type/DeltatarO growth, OD600, 18 h, stronger effect = lower value, screened at 18.75 µg/mL (by protocol)
row,SMILES,survival
1,CCn1c(C(=O)NCc2ccc(C)cc2)cc2sc(Cl)cc21,92%
2,CSc1ccc(CCNC(=O)CCCn2nc(C)c3sc4ccccc4c3c2=O)cc1,76%
3,O=C(Nc1ccc(Br)c2cccnc12)c1cccc2ccccc12,29% (active)
4,COc1ccc(C2C(=O)N(C3CCC(C)CC3)CC(=O)N2C2CCCCC2)cc1OC (stereo not given),76%
5,CCCN(CCC)CCCNC(=O)Cn1ncc2c3ccccc3n(Cc3ccc(F)cc3)c2c1=O,91%
6,Cc1ccc(-c2nc3ccccc3o2)cc1NC(=O)c1cccc2c(Cl)cccc12,47% (active)
7,Cc1ccc(C)c(N2CCN(S(=O)(=O)c3cn(C)c(C)n3)CC2)c1,72%
8,O=C(Oc1c(Cl)cc(Cl)c2cccnc12)N1CCCCCC1,112%
9,Cc1ccc(-c2ccc(=O)n(Cc3cc(C)ccc3C)n2)cc1,57% (active)
10,CCc1ccc2ncc(C(=O)c3ccc(C)c(C)c3)c(N3CCC(C(N)=O)CC3)c2c1,86%
11,CCSc1ncc(Cl)c(C(=O)N(Cc2ccc(C(C)(C)C)cc2)C2CCS(=O)(=O)C2)n1 (stereo not given),42% (active)
12,CC(C)c1ccc(NC(=O)Cn2c(=O)n(CCc3ccccc3)c(=O)c3ccccc32)cc1,82%
13,Cc1ccc(NC(=O)c2oc3ccc(S(=O)(=O)N4CCOCC4)cc3c2C)c(C)c1,125%
14,CCOc1ccc(OCC)c(S(=O)(=O)n2cnc3cc(C)c(C)cc32)c1,104%
15,Cc1ccc(C(=O)Nc2nnc(S(=O)(=O)N3CCCCCC3)s2)cc1,79%
16,COc1ccc(OCCn2cnc3ccccc32)cc1,85%
17,CCc1ccc2oc(-c3cccc(NC(=O)c4cc5ccccc5o4)c3)nc2c1,14% (active)
18,Cc1ccc(O)c(NC(=O)CCS(=O)(=O)c2nc(-c3cccs3)cc(C(F)(F)F)n2)c1,51%
19,Clc1ccccc1CNc1nc2ccccc2c2nc(-c3ccccc3)nn12,108%
20,CCCCCN1C(C(=O)c2ccccc2)=C(NC(=O)c2ccc(OC)cc2)c2ccccc2S1(=O)=O,57%
21,CCOC(=O)C1CCN(C(=O)Cc2cccc3ccccc23)CC1,82%
22,Cc1ccccc1NC(=O)c1ccc2[nH]c(C)c(C)c2c1,123%
23,O=C(Nc1nc2c(F)cccc2s1)c1ccc(S(=O)(=O)N2CCOCC2)cc1,103%
24,Cc1c(C(=O)N2CCC(C)CC2)c(S(=O)(=O)NCc2ccccc2)c(C)n1C,66%

row,SMILES,survival
1,Cc1nnc(N2CCCC(C(=O)NCCc3ccccc3)C2)c2nn(-c3ccccc3)c(C)c12 (stereo not given),94%
2,O=C(CSc1cn(CC(=O)N2CCCC2)c2ccccc12)Nc1cc(C(F)(F)F)ccc1Cl,52%
3,Cc1ccc(C)c(N2CCN(CCCNC(=O)c3cnn(-c4cccc(Cl)c4)c3C3CCN(C(=O)OC(C)(C)C)CC3)CC2)c1,52% (active)
4,CC(=O)c1c(C)n(-c2ccc(C)cc2)c2ccc(OC(=O)COc3ccccc3)cc12,62%
5,O=C(NCc1ccccc1Cl)c1ccc(CSCc2cccc(F)c2)o1,17% (active)
6,COc1ccc(OC)c(CCNC(=O)C2CCN(c3ncnc4c3nc3n4CCCCC3)CC2)c1,80%
7,CCOC(=O)c1ccc(Nc2ncnc3c2cnn3-c2cccc(Cl)c2)cc1,75%
8,COc1cccc(C2=NN(C(C)=O)C(c3cn(-c4ccccc4)nc3-c3cccs3)C2)c1 (stereo not given),170%
9,Cc1cccc(CNC(=O)c2cnc3c(-c4cccc(C)c4)c(C)nn3c2C)c1,17% (active)
10,CC(=O)Nc1ccccc1-c1nc2ccccc2n(CC(=O)Nc2cccc(C)c2C)c1=O,117%
11,Cc1ccc(-c2nc3ncccc3o2)cc1NC(=O)COc1ccc(C(C)C)cc1,6% (active)
12,Cc1ccc(-c2ccc(CCC(=O)O)n2-c2ccc(C(C)C)cc2)cc1,44%
13,Cc1cccc(C)c1NC(=O)Nc1csc2c1CCCC2,78%
14,CCc1cccc(C)c1NC(=O)CCCn1nc(C)c2sc3ccccc3c2c1=O,86%
15,COc1ccc(CC(=O)N2N=C(c3ccncc3)CC2(O)C(F)(F)F)cc1 (stereo not given),104%
16,CCOc1ccc(C2c3c(-c4ccc(C)cc4)n[nH]c3C(=O)N2c2ccc(Cl)cc2)cc1 (stereo not given),91%
17,Cc1cc(C)nc(SC2=CS(=O)(=O)c3ccccc32)n1,88%
18,CCc1ccc(NC(=O)CSc2nnc(-c3nonc3NC(C)=O)n2-c2ccccc2)cc1,43% (active)
19,Cc1cc(C)cc(NC(=O)CSc2nc3nccnc3c(=O)n2CCc2c[nH]c3ccccc23)c1,38% (active)
20,Cc1cc(Cl)ccc1NC(=O)CS(=O)(=O)c1cccc2nsnc12,125%
21,Cc1ccc(-c2cc(C(F)(F)F)n3nc(C(=O)Nc4sc5c(c4C#N)CCC(C)C5)cc3n2)cc1 (stereo not given),95%
22,CC1=C(C(=O)Nc2ccccc2)C(c2cccn2C)n2ncnc2N1 (stereo not given),95%
23,CC1CCN(S(=O)(=O)c2ccc3c(ccn3CCC(=O)NCc3ccccc3F)c2)CC1,-5% (active)
24,CCOC(=O)CSc1nnc(CNc2ccc(C)cc2C)n1-c1ccccc1,58%

row,SMILES,survival
1,COc1ccc(NC(=O)C2=C(C)C(=O)OC23CCN(C(C)C)CC3)cc1Cl,83%
2,O=C(c1ccc(F)cc1F)N1CCC(c2noc(-c3ccc(S(=O)(=O)N4CCCC4)cc3)n2)CC1,97%
3,CC(C)(C)OC(=O)N1CCC(c2nnc(SCc3ccccc3Cl)o2)CC1,-1% (active)
4,CCCc1nn2c(=O)cc(COC(=O)c3cccc(NC(=O)CCc4ccccc4)c3)nc2s1,131%
5,CCOc1ccc(NC(=O)N(C)CCc2c(C)nn(C)c2C)cc1,74%
6,CCOC(=O)C1CCCN(S(=O)(=O)c2ccc3c(c2)CCCN3C(C)=O)C1 (stereo not given),80%
7,N=c1n(CCN2CCCCC2)c2ccccc2n1CC(O)COc1ccc(Cl)cc1Cl (stereo not given),-16% (active)
8,Cc1ccc(NC(=O)[C@H](Cc2ccccc2)N2Cc3ccccc3C2=O)cc1,81%
9,CCOc1ccc(N2CC(NC(=O)Cc3ccccc3)CC2=O)cc1 (stereo not given),135%
10,Cc1ccc(NC(=O)C(C)Sc2nnc(C3CCCCC3)n2C)cc1 (stereo not given),109%
11,Cc1ccc2c(c1)sc1nc(=O)n(-c3cccc(Cl)c3)c(=O)n12,85%
12,O=C1OC(Nc2ccccn2)c2ccccc21 (stereo not given),42%
13,CN(C)c1cccc(C(=O)Nc2nc3ccc(S(=O)(=O)NC(C)(C)C)cc3s2)c1,47% (active)
14,Fc1ccc(CNc2nc(-c3ccccc3)cc(C(F)(F)F)n2)cc1,4% (active)
15,CCN(C(=O)c1cc2c(=O)n(CC)c3ccccc3c2s1)c1cccc(C(F)(F)F)c1,72%
16,O=C(CSc1oc(-c2ccc(F)cc2)nc1S(=O)(=O)c1ccccc1)NC1CCCCC1,61%
17,COC(=O)c1cc2occc2n1Cc1nc(-c2ccc(C)cc2)oc1C,69%
18,COc1ccc2c(c1)CCc1c(C(=O)Nc3cnn(Cc4ccc(Cl)cc4Cl)c3)noc1-2,142%
19,O=C(Cn1c(=O)n(-c2ccc(Cl)cc2)c(=O)c2c3c(sc21)CCC3)c1ccc(F)cc1,51%
20,CCc1nc2sc3c(N4CCC(C)CC4)ncnc3c2c2c1CCCC2,134%
21,CC(C)c1ccc(Nc2cc(C(=O)NCCc3ccccc3)c3ccccc3n2)cc1,81%
22,COc1ccc(CCNC(=O)c2c(O)nc3ccccn3c2=O)cc1,81%
23,O=C1CC(c2nc3ccccc3n2CCCCOc2ccccc2)CN1c1ccccc1Cl (stereo not given),58%
24,CCc1ccc(-n2c(=O)c3c(C)c(C(=O)N(C)C)sc3n(CC(=O)Nc3cc(Cl)ccc3C)c2=O)cc1,131%

row,SMILES,survival
1,COc1ccc(OCc2nc3ccccc3n2Cc2ccc(C(C)(C)C)cc2)cc1,-9% (active)
2,Cc1cccnc1Nc1nc(-c2cccnc2)cs1,48%
3,O=C(O)CN1CCCCC1,89%
4,CCC1=NN(C(=O)c2ccccc2O)C(O)(c2ccccc2)C1 (stereo not given),1% (active)
5,COc1ccc(OCc2ccc(-c3nc(C#N)c(NCc4ccccc4)o3)o2)cc1,78%
6,CCCc1ccc(OC(C)C(=O)Nc2sc3c(c2C(=O)OC)CCCCC3)cc1 (stereo not given),9% (active)
7,CCOc1ccccc1C(=O)Nc1cccc(-c2nc3ccccc3s2)c1,41% (active)
8,Cc1ccc(NC(=O)CCCn2nc(C)c3c(C)n(-c4ccccc4)nc3c2=O)c(Cl)c1,89%
9,Cc1ccc(CNC(=O)c2cccc(Nc3nc4ccccc4n4nnnc34)c2)cc1,45%
10,Cc1cccc(Oc2ccc(NC(=O)CCC(=O)OCC(=O)c3ccc(Br)cc3)cc2)c1C,68%
11,CCOC(=O)c1noc2ncn(CC(=O)Nc3ccccc3OC)c(=O)c12,118%
12,Cc1ccc(-c2noc(CN(C3CCCCC3)S(=O)(=O)c3ccc(C)cc3)n2)cc1,62%
13,CCOc1ccc(CNS(=O)(=O)c2c(C(=O)N3CCC(C)CC3)c(C)n(C)c2C)cc1OC,81%
14,CC(C)CCNC(=O)C1CCN(C(=O)N2CCOc3ccc(Cl)cc32)CC1,52%
15,COc1ccc(N2CCOCC2)cc1,89%
16,COc1ccc(-c2cnnn2-c2ccc(NC(=O)c3ccc(S(=O)(=O)N(C)C)cc3)cc2)cc1,81%
17,COc1ccc(NC(=O)CSc2nc3ccccc3nc2N2CCC(C)CC2)cc1,45%
18,Cc1cc(C)cc(Nc2cc(C(=O)NCc3ccccc3)c3ccccc3n2)c1,113%
19,Cc1ccc(N2CCN(c3nc4c(S(=O)(=O)c5ccc(C)c(C)c5)nnn4c4ccccc34)CC2)c(C)c1,82%
20,O=C(Nc1nnc(S(=O)(=O)Nc2ccccc2)s1)C1CCCCC1,31% (active)
21,COc1cc(CN(C(=O)c2ccc(C)cc2)c2ccccn2)cc(OC)c1OC,78%
22,COc1cccc(/C=N/n2c(N)nc3ccccc32)c1OC,82%
23,COc1ccc(C2c3c(-c4ccccc4O)n[nH]c3C(=O)N2CCc2ccccc2)cc1 (stereo not given),21% (active)
